Measured values published in PubChem BioAssay (EPA / NIEHS).
Results filed as inconclusive are left out. Calls of active or inactive are those of the source. The calls were made as follows: active = hit-call score of the fitted dose curve at least 0.9, where 1 is the maximum; inconclusive = response in the unintended direction; inactive = score below 0.9.

Assay: ACEA_ER_AUC_viability: ACEA Biosciences xCELLigence Real-Time Cell Analysis on Estrogen Receptor Agonism for Viability (AID 2283782);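 also: hit means loss of impedance signal meaning reduced cell growth or viability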
In short: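 Read-out: real-time electrical impedance (RT-CES) area under curve, loss of signal taken as reduced viability, normalized to DMSO baseline. T-47D cells, charcoal-stripped serum medium, compounds up to 100 uM final, continuous exposure, 80 h.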

SMILES	outcome	AC50
CC(=O)OCC=Cc1ccccc1	inactive	–
OCCN1CCNCC1	inactive	–
Cc1ccc(C=O)s1	–	50 µM (active)
CN(C)CCCN	inactive	–
CCCCCCCCCCCCCC(=O)O	inactive	–
CCCCCCCCCCCCCCCC(=O)OC[C@H](O)[C@H]1OC(=O)C(O)=C1O	–	39.2 µM (active)
BrC1CCC(Br)C(Br)CCC(Br)C(Br)CCC1Br (stereo not drawn)	–	8.63 µM (active)
CC(=O)C=CC1=C(C)CCCC1(C)C	inactive	–
C=CCOC(=O)CCC1CCCCC1	–	75.5 µM (active)
CC(C)=CCCC(C)=CCCC(C)=CCO	–	84.2 µM (active)
Nc1ccc(S(N)(=O)=O)cc1	inactive	–
O=c1oc(=O)c2cc3c(=O)oc(=O)c3cc12	inactive	–
O=C1CCCCCCCCCCCCCCO1	inactive	–
CCCCCCCCCCN	–	45.2 µM (active)
CC(=O)Nc1ccc(C)cc1C	inactive	–
C=C(C)C1CCC(C)CC1O (stereo not drawn)	–	50 µM (active)
O=C=NC1CCC(CC2CCC(N=C=O)CC2)CC1 (stereo not drawn)	–	28.5 µM (active)
CCCCCCOC(=O)CC	–	23.9 µM (active)
CCCC(C)C=O (stereo not drawn)	–	20.8 µM (active)
NC(=O)c1ccccc1Cl	–	27.1 µM (active)
c1ccc2sc(SN(C3CCCCC3)C3CCCCC3)nc2c1	–	81.8 µM (active)
O=C(Cl)c1cccc(C(=O)Cl)c1	inactive	–
CCCCN	–	45.1 µM (active)
CCCC(=O)c1cc(O)c(O)cc1O	inactive	–
O=S(=O)(O)NC1CCCCC1	–	50 µM (active)
C=CC(=O)OCCOCCOCC	–	81.2 µM (active)
O=C(O)c1cccc([N+](=O)[O-])c1	inactive	–
CC(C)CCCCCCCOC(=O)c1ccc(C(=O)OCCCCCCCC(C)C)c(C(=O)OCCCCCCCC(C)C)c1	inactive	–
